Reference: the supplement of paper PMC10849652
Targets with a hit are over-represented here; the source holds about 7,900 in all. About 0.6% of all pairs of compound and target were hits. Values without a mark were called inactive.

Assays:
Test in all cases: log2 fold change, soluble protein after heating vs DMSO (PISA); higher = thermal stabilisation; K562 cells, 10 uM, 30 min; active = over 0.2 and 3.5 SD of the protein, either way, in both replicates (recomputed)
[1] = compound: CS(=O)(=O)c1ccc(-c2cnc(N)c(C(=O)Nc3ccccc3)n2)cc1
In short: (§1)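 Thermal stability values are relative to control samples and come from duplicates. They are expressed as log2 fold changes. For measurement, K562 cells (2×10^6 cells/mL) received 10 μM compound for 30 min, and aliquots were heated for 3 min over 48°C-58°C, pooled, and extracted at 4°C in PBS with 0.5% NP-40. Soluble protein, the supernatant after 21,000xg for 90 min, was quantified by TMTpro 16plex LC-MS/MS with equalised channel sums.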

crizotinib = compound: C[C@@H](Oc1cc(-c2cnn(C3CCNCC3)c2)cnc1N)c1c(Cl)ccc(F)c1Cl [crizotinib]
In short: as §1

[2] = compound: C[C@H](C1=CC=C(C=C1)C(=O)NC2=C3C=CNC3=NC=C2)N
In short: as §1

duvelisib = compound: C[C@H](Nc1ncnc2nc[nH]c12)c1cc2cccc(Cl)c2c(=O)n1-c1ccccc1 [duvelisib]
In short: as §1

gandotinib = compound: Cc1cc(Nc2cc(CN3CCOCC3)c3nc(C)c(Cc4ccc(Cl)cc4F)n3n2)n[nH]1 [gandotinib]
In short: as §1

tozasertib = compound: Cc1cc(Nc2cc(N3CCN(C)CC3)nc(Sc3ccc(NC(=O)C4CC4)cc3)n2)n[nH]1 [tozasertib]
In short: as §1

[3] = compound: Cc1cc(SCc2sc(-c3ccc(C(F)(F)F)cc3)nc2C)ccc1OCC(=O)O
In short: as §1

doramapimod = compound: Cc1ccc(-n2nc(C(C)(C)C)cc2NC(=O)Nc2ccc(OCCN3CCOCC3)c3ccccc23)cc1 [doramapimod]
In short: as §1

ispinesib = compound: Cc1ccc(C(=O)N(CCCN)[C@@H](c2nc3cc(Cl)ccc3c(=O)n2Cc2ccccc2)C(C)C)cc1 [ispinesib]
In short: as §1

[4] = compound: C[C@@H]1COCCN1C2=NC(=NC(=C2)C3(CC3)S(=O)(=O)C)C4=C5C=CNC5=CC=C4
In short: as §1

UniProt Q6UX07, sequence (Q6UX07 whole entry, looked up): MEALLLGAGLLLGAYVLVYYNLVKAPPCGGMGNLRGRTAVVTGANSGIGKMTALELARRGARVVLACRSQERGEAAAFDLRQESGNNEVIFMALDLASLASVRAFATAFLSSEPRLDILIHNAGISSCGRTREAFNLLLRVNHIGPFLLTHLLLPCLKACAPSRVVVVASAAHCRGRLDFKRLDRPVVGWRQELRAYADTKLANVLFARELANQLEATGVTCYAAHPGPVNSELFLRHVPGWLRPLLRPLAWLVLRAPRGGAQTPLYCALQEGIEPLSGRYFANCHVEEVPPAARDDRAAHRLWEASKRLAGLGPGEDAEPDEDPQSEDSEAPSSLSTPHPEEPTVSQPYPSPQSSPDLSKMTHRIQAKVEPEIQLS
UniProt Q07973, sequence (Q07973 whole entry, looked up): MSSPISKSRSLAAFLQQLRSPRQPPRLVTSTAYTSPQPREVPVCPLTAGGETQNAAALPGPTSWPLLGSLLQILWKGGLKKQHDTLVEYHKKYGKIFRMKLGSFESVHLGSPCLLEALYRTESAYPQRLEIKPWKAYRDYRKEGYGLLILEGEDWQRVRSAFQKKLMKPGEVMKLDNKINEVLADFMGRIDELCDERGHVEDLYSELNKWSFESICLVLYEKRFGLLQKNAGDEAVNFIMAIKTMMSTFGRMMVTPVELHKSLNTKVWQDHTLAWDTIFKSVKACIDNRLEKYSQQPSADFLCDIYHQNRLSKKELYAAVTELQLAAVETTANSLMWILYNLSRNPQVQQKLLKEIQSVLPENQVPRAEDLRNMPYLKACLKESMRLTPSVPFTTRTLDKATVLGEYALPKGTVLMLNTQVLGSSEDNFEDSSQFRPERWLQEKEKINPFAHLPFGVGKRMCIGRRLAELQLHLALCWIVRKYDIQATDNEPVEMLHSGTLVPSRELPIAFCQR
UniProt Q8WV16, sequence (Q8WV16 whole entry, looked up): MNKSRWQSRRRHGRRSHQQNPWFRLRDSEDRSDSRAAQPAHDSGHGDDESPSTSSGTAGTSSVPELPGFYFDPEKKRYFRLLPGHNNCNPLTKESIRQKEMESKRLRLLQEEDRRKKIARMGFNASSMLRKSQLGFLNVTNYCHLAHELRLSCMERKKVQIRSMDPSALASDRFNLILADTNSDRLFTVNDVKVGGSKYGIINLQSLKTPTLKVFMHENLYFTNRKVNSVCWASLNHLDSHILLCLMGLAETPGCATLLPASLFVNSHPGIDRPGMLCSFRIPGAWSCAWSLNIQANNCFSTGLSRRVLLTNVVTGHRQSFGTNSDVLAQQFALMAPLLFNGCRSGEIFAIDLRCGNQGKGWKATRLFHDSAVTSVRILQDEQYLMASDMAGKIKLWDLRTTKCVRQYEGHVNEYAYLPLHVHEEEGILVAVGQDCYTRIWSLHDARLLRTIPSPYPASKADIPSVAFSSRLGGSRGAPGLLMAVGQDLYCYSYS
UniProt A1L3X0, sequence (A1L3X0 whole entry, looked up): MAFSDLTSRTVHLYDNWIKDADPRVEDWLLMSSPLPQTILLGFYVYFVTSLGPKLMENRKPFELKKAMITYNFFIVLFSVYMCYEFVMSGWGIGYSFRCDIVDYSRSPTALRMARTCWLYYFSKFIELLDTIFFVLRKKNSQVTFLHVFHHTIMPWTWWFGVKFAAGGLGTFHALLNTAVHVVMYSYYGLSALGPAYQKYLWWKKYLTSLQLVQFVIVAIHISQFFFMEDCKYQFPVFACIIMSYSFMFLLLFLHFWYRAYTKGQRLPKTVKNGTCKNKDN
UniProt P50548, sequence (P50548 whole entry, looked up): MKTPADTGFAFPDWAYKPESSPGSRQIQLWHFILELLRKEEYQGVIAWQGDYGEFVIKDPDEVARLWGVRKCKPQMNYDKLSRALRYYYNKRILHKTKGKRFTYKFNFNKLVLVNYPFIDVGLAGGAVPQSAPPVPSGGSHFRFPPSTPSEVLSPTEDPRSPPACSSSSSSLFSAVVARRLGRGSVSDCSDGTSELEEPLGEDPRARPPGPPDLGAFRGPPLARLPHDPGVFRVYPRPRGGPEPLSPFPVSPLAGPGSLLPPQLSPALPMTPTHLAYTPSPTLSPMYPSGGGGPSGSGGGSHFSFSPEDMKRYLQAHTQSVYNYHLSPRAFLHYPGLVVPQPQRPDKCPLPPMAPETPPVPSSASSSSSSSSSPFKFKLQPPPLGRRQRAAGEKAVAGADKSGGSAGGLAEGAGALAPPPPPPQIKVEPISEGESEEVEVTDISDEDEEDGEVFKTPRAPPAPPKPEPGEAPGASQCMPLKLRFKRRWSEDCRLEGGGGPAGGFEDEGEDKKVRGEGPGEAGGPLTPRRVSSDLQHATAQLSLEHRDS
UniProt Q86YN1, sequence (Q86YN1 whole entry, looked up): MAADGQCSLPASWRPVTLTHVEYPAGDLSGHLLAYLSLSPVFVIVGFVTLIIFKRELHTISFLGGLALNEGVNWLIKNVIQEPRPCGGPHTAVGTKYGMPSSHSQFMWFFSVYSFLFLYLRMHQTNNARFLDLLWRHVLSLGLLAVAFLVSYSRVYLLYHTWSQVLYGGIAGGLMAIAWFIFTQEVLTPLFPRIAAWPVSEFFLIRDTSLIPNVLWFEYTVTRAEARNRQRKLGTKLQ
UniProt Q8TCE6, sequence (Q8TCE6 whole entry, looked up): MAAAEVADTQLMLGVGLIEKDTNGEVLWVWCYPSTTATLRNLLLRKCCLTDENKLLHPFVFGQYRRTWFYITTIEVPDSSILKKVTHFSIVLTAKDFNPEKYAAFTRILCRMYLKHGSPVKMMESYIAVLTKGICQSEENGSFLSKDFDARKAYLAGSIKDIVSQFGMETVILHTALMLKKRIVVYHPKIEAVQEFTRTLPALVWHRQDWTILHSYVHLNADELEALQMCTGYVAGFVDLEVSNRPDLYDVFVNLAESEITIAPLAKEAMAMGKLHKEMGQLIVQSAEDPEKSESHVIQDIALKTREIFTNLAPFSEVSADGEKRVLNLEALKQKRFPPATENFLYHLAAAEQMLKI
UniProt Q16531, sequence (Q16531 whole entry, looked up): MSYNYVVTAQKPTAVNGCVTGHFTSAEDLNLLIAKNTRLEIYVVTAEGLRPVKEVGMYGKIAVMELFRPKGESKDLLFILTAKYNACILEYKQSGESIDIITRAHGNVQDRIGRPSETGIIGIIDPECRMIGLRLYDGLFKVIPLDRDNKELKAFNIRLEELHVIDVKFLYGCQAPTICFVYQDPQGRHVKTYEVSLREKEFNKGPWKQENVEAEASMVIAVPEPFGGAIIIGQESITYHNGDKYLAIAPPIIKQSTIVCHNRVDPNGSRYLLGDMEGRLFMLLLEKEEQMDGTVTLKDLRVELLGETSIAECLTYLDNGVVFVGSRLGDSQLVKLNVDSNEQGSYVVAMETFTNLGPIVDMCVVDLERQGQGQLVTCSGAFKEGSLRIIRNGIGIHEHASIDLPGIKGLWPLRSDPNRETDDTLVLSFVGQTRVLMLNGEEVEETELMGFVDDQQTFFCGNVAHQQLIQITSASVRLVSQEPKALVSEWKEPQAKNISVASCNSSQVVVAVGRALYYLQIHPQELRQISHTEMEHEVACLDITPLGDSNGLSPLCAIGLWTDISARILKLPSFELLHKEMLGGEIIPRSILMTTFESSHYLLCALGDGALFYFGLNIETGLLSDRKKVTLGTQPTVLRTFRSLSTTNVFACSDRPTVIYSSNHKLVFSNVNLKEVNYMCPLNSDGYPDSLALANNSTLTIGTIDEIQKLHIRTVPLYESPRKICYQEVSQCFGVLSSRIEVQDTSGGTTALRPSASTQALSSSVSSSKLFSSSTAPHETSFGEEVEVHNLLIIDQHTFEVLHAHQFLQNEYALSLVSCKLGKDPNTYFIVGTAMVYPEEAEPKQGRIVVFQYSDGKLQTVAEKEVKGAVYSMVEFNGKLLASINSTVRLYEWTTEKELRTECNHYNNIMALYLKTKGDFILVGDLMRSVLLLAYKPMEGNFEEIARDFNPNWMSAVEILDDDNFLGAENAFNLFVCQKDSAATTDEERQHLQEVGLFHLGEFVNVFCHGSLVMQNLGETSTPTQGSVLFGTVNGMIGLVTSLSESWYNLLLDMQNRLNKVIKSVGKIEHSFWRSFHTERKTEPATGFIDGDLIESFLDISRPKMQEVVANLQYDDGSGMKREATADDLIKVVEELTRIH
UniProt Q96RI0, sequence (Q96RI0 whole entry, looked up): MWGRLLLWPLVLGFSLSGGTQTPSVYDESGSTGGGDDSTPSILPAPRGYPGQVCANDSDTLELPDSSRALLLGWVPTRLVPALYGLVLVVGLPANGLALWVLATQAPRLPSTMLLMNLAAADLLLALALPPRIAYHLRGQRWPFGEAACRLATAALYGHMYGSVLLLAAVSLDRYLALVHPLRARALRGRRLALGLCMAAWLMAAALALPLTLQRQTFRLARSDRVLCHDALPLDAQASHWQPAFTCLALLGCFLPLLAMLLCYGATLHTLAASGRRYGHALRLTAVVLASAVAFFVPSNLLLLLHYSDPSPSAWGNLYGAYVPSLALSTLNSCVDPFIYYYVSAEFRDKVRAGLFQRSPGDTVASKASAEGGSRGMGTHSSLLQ
UniProt P80370, sequence (P80370 whole entry, looked up): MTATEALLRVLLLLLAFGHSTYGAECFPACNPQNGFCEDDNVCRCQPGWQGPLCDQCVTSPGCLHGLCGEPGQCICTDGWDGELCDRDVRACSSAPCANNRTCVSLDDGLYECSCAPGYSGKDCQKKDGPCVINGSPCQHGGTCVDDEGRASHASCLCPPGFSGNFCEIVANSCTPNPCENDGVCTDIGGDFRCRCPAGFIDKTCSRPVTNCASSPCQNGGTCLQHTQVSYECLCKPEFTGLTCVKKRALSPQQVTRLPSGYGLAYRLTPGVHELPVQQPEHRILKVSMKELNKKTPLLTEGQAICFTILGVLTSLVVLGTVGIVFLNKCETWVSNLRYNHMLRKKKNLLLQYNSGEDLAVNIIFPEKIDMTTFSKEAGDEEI
UniProt Q9Y6B2, sequence (Q9Y6B2 whole entry, looked up): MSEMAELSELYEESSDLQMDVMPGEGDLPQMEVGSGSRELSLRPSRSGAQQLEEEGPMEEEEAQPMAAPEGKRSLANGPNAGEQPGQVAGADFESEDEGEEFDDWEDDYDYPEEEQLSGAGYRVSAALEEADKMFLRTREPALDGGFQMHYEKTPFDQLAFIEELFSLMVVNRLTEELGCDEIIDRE

DHRS13 (UniProt Q6UX07) gave a log2 fold change [1] of 0.107, a log2 fold change (crizotinib) of 0.127 and a log2 fold change [2] of 0.058. For the same target, the log2 fold change (duvelisib) was -0.013, the log2 fold change (gandotinib) was 0.064 and the log2 fold change (tozasertib) was 0.104. It also gave a log2 fold change [3] of 0.139, a log2 fold change (doramapimod) of 0.123 and a log2 fold change (ispinesib) of -0.034.
With DNAJB1 (UniProt M0R128) the log2 fold change [2] was -0.018 and the log2 fold change (tozasertib) was -0.082.
EEF2K (UniProt O00418) gave a log2 fold change [4] of -0.044, a log2 fold change [2] of 0.4 and a log2 fold change (gandotinib) of 0.13. It also gave a log2 fold change (ispinesib) of -0.208.
Target DOLPP1 (UniProt Q86YN1) has a log2 fold change (crizotinib) of -0.082, a log2 fold change [2] of -0.135 and a log2 fold change (tozasertib) of 0.038. The log2 fold change (doramapimod) was -0.026 and the log2 fold change (ispinesib) was 0.358 (active).
In the case of DDB1 isoform 2 (UniProt Q16531), the log2 fold change [1] is reported as 0.009, the log2 fold change [4] is reported as 0.118 and the log2 fold change (gandotinib) is reported as -0.228.
CTSS (UniProt P25774) gave a log2 fold change [1] of -0.007, a log2 fold change (crizotinib) of 0.063 and a log2 fold change [2] of 0.059. The log2 fold change (duvelisib) was 0.01, the log2 fold change (gandotinib) was 0.018 and the log2 fold change (tozasertib) was -0.114. For the same target, the log2 fold change [3] was 0.045, the log2 fold change (doramapimod) was 0.043 and the log2 fold change (ispinesib) was 0.049.
With DENND10 (UniProt Q8TCE6) the log2 fold change [1] was 0.046, the log2 fold change [4] was 0.298 (active) and the log2 fold change [2] was -0.015. For the same target, the log2 fold change (duvelisib) was 0.044, the log2 fold change (tozasertib) was -0.063 and the log2 fold change [3] was 0.03. It also gave a log2 fold change (ispinesib) of -0.021.
Target DDX46, A0A0C4DG89 has a log2 fold change [4] of -0.009.
With DOP1A (UniProt Q5JWR5) the log2 fold change [4] was 0.007.
With EPHB4 (UniProt P54760) the log2 fold change [1] was 0.15 and the log2 fold change (ispinesib) was -0.016.
F2RL3 (UniProt Q96RI0) gave a log2 fold change [2] of -0.159, a log2 fold change (duvelisib) of 0.081 and a log2 fold change (tozasertib) of -0.163. It also gave a log2 fold change [3] of -0.059 and a log2 fold change (ispinesib) of 0.004.
In the case of CYB561A3 isoform 2 (UniProt Q8NBI2), the log2 fold change [1] is reported as 0, the log2 fold change (crizotinib) is reported as -0.05 and the log2 fold change [2] is reported as -0.073. The log2 fold change (duvelisib) was 0.021, the log2 fold change (gandotinib) was -0.103 and the log2 fold change (tozasertib) was -0.126. For the same target, the log2 fold change [3] was -0.014, the log2 fold change (doramapimod) was 0.021 and the log2 fold change (ispinesib) was -0.139.
With EGR1 (UniProt P18146) the log2 fold change [1] was 0.063, the log2 fold change [4] was 0.259 and the log2 fold change [2] was -0.518. The log2 fold change (gandotinib) was -0.536, the log2 fold change (tozasertib) was -0.131 and the log2 fold change (ispinesib) was 0.36.
Work on DLK1 (UniProt P80370) yielded a log2 fold change (crizotinib) of -0.108, a log2 fold change [4] of -0.151 and a log2 fold change [2] of -0.133. For the same target, the log2 fold change (duvelisib) was -0.173, the log2 fold change [3] was -0.058 and the log2 fold change (doramapimod) was 0.002.
DNAL1 (UniProt Q4LDG9) was tested, and the log2 fold change (crizotinib) was -0.035, the log2 fold change [4] was 0.011 and the log2 fold change [2] was 0.025. The log2 fold change (duvelisib) was -0.013, the log2 fold change [3] was -0.102 and the log2 fold change (doramapimod) was -0.067. It also gave a log2 fold change (ispinesib) of -0.082.
DENND1A isoform 6 (UniProt Q8TEH3) showed a log2 fold change (crizotinib) of -0.231, a log2 fold change (tozasertib) of -0.093 and a log2 fold change (doramapimod) of 0.374.
In the case of EPHX2 (UniProt E5RI53), the log2 fold change [4] is reported as 0.067.
Target ERF (UniProt P50548) has a log2 fold change [1] of 0.173, a log2 fold change [4] of -0.05 and a log2 fold change (gandotinib) of -0.29. The log2 fold change (tozasertib) was -1.2 (active).
Work on ELOVL7 (UniProt A1L3X0) yielded a log2 fold change [4] of 0.088, a log2 fold change [2] of 0.037 and a log2 fold change (duvelisib) of -0.016. For the same target, the log2 fold change (tozasertib) was -0.018 and the log2 fold change [3] was 0.025.
DBNL (UniProt Q9UJU6) gave a log2 fold change [2] of -0.166.
With DAXX (UniProt Q9UER7) the log2 fold change [1] was 0.154, the log2 fold change (crizotinib) was 0.098 and the log2 fold change [2] was 0.106. The log2 fold change (duvelisib) was -0.001, the log2 fold change (gandotinib) was 0.313 and the log2 fold change (tozasertib) was -0.167. The log2 fold change [3] was 0.006, the log2 fold change (doramapimod) was 0 and the log2 fold change (ispinesib) was -0.062.
Target DCAF4 (UniProt Q8WV16) has a log2 fold change [1] of -0.06, a log2 fold change [4] of 0.032 and a log2 fold change (duvelisib) of -0.302. For the same target, the log2 fold change (gandotinib) was 0.07, the log2 fold change [3] was -0.056 and the log2 fold change (ispinesib) was -0.165.
FADS1 (UniProt F5GYH4) gave a log2 fold change (crizotinib) of -0.079, a log2 fold change (tozasertib) of -0.262 and a log2 fold change (doramapimod) of 0.106.
Work on ELOVL5 isoform 2 (UniProt Q9NYP7) yielded a log2 fold change [1] of 0.038, a log2 fold change [4] of 0.048 and a log2 fold change [2] of -0.004. It also gave a log2 fold change (duvelisib) of 0.074, a log2 fold change (gandotinib) of -0.34 and a log2 fold change (tozasertib) of -0.01. The log2 fold change [3] was 0.082 and the log2 fold change (ispinesib) was -0.311.
For CYP24A1 (UniProt Q07973), the log2 fold change (crizotinib) was -0.043, the log2 fold change (duvelisib) was -0.079 and the log2 fold change (gandotinib) was 0.535. The log2 fold change (tozasertib) was -0.05, the log2 fold change [3] was -0.13 and the log2 fold change (doramapimod) was 0.283. It also gave a log2 fold change (ispinesib) of -0.244.
ENTR1 (UniProt Q96C92) showed a log2 fold change (duvelisib) of 0.003 and a log2 fold change [3] of 0.048.
FAM117B (UniProt Q6P1L5) was tested, and the log2 fold change (crizotinib) was 0.563, the log2 fold change [4] was 0.007 and the log2 fold change [2] was -0.021. The log2 fold change (duvelisib) was -0.381, the log2 fold change (gandotinib) was -0.164 and the log2 fold change (tozasertib) was -0.175. It also gave a log2 fold change [3] of 0.257, a log2 fold change (doramapimod) of 0.21 and a log2 fold change (ispinesib) of -0.057.
EEF1D isoform 3 (UniProt P29692) gave a log2 fold change (tozasertib) of 0.212.
Work on DEGS1 (UniProt O15121) yielded a log2 fold change [1] of 0.064, a log2 fold change [4] of 0.062 and a log2 fold change [2] of -0.047. For the same target, the log2 fold change (duvelisib) was -0.017, the log2 fold change (gandotinib) was 0.138 and the log2 fold change (tozasertib) was -0.07. It also gave a log2 fold change [3] of -0.078.
EID1 (UniProt Q9Y6B2) gave a log2 fold change [1] of -0.14, a log2 fold change [4] of -0.424 and a log2 fold change (gandotinib) of 0.275. It also gave a log2 fold change (tozasertib) of -0.142.
EIF2AK3 (UniProt Q9NZJ5) gave a log2 fold change (crizotinib) of -0.062, a log2 fold change [4] of 0.181 and a log2 fold change [2] of 0.109. It also gave a log2 fold change (duvelisib) of 0.031, a log2 fold change (gandotinib) of -0.113 and a log2 fold change (tozasertib) of -0.359. For the same target, the log2 fold change [3] was 0.188 and the log2 fold change (doramapimod) was 0.032.
With DCAF12 (UniProt Q5T6F0) the log2 fold change [1] was -0.101 and the log2 fold change (gandotinib) was -0.735 (active).
With EIF4G1 (UniProt Q04637) the log2 fold change [2] was 0.184, the log2 fold change (duvelisib) was -0.111 and the log2 fold change (gandotinib) was -0.082. The log2 fold change (tozasertib) was -0.051 and the log2 fold change [3] was 0.227.
Target FAM160A2 isoform 2 (UniProt Q8N612) has a log2 fold change (crizotinib) of -0.004, a log2 fold change [4] of 0.042 and a log2 fold change [2] of -0.041. The log2 fold change (duvelisib) was 0.179, the log2 fold change (gandotinib) was 0.115 and the log2 fold change (tozasertib) was -0.28. For the same target, the log2 fold change [3] was 0.212, the log2 fold change (doramapimod) was -0.003 and the log2 fold change (ispinesib) was -0.192.
EDRF1 (UniProt Q3B7T1) showed a log2 fold change [1] of 0.024, a log2 fold change [4] of 0.055 and a log2 fold change [2] of -0.008. It also gave a log2 fold change (duvelisib) of 0.129, a log2 fold change (gandotinib) of 0.098 and a log2 fold change [3] of 0.134. It also gave a log2 fold change (ispinesib) of -0.24.
Target DERPC (UniProt P0CG12) has a log2 fold change (crizotinib) of 0.029, a log2 fold change (duvelisib) of 0.191 and a log2 fold change (gandotinib) of 0.006. The log2 fold change [3] was -0.113, the log2 fold change (doramapimod) was -0.099 and the log2 fold change (ispinesib) was 0.07.
FAM241A (UniProt Q8N8J7) gave a log2 fold change [1] of -0.235, a log2 fold change (crizotinib) of 0.117 and a log2 fold change [2] of -0.007. It also gave a log2 fold change (duvelisib) of -0.016, a log2 fold change (gandotinib) of -0.077 and a log2 fold change (tozasertib) of -0.027. The log2 fold change [3] was -0.034, the log2 fold change (doramapimod) was -0.018 and the log2 fold change (ispinesib) was -0.069.
